PubChem BioAssay AID1272365 (Small Molecule Screening Facility, UW Madison, 2018)
Screen size: about 430,000 compounds; about 2,600 (0.6%) were called active. Cut-off read from the data, not from the text of the source: active = inhibition mostly above about 37% (no sharp cut-off); inactive = mostly below about 20%. This excerpt belongs to a sample that is enriched for actives.

What follows are compounds tested on PriA–SSB C-terminal tail interaction (Klebsiella pneumoniae) (assay: blocks PriA binding to SSB C-terminal tail, primary screen, biochemical, AlphaScreen (AID 1272365;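 for inhibition: plate controls were negative control peptide for no effect and reference peptide for full effect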)). Conditions: AlphaScreen SSBct-PriA binding, biotinylated peptide; at 33 µM, hits give high values.
With `Cc1c(C(=O)NC(=S)NCc2cccnc2)oc2ccccc12` the inhibition was -8.37% (inactive).
With `O=C(c1ccc(OC(F)(F)F)cc1)N1CC(S(=O)(=O)C2CCCCC2)C1` the inhibition was -1% (inactive).
In the case of `N#Cc1nccnc1O[C@H]1CCCN(C(=O)c2ccc3nc[nH]c3c2)C1`, the inhibition is reported as -19% (inactive).
For `COC(=O)c1ccc(C=NNC(=O)CNc2cccc(C)c2)cc1`, the inhibition was -5.68% (inactive).
`COc1ccc(OCc2nc(-c3ccccn3)n[nH]2)cc1` was tested, and the inhibition was 101% (active).
With `O=C(c1cccs1)c1ccc(CNS(=O)(=O)CCOc2ccccc2)s1` the inhibition was -4% (inactive).
In the case of `COc1ccc(S(=O)(=O)N2CCOCC2)cc1NC(=O)Cc1coc2cc(C)ccc12`, the inhibition is reported as -2.71% (inactive).
With `Cc1cc([N+](=O)[O-])c(NC2CCCCC2)c([N+](=O)[O-])c1` the inhibition was 80.5% (active).
With `COc1ccccc1C(=O)N1CCN=C1SCc1cccnc1` the inhibition was -0.73% (inactive).
With `O=C(Nc1ccccc1)N1CCC(c2nnc(C3CC3)s2)CC1` the inhibition was -7% (inactive).
In the case of `Cn1nc2cc(Br)ccc2c1C(=O)N1CCc2ncncc2C1`, the inhibition is reported as 1% (inactive).
`c1ccc(Cc2nnc(-c3ccc4c(c3)OCCO4)o2)cc1` was tested, and the inhibition was -10% (inactive).
`CCC(=O)Nc1ccc(-c2nc3ccccc3o2)cc1` was tested, and the inhibition was -11% (inactive).
In the case of `Cc1ccc(SCCC(=O)Nc2nc(-c3ccc4c(c3)OCCO4)cs2)cc1`, the inhibition is reported as 8% (inactive).
In the case of `Cc1ccnc(N/C=C(/NC(=O)c2ccccc2)C(=O)N/N=C/c2ccc(Cl)cc2)n1`, the inhibition is reported as “inactive”.
In the case of `Cc1cccc(C(=O)Nc2nnc(Cc3c[nH]c4ccccc34)s2)c1`, the inhibition is reported as 6.73% (inactive).
`CCOc1ccccc1C(=O)N1CCN(c2ccc(-c3ccccn3)nn2)CC1` was tested, and the inhibition was 100% (active).
`O=[N+]([O-])c1ccccc1NN=Cc1cccc(O)c1O` was tested, and the inhibition was 0.72% (inactive).
With `Cc1cc(C)cc(NC(=O)N2CCN(c3ccc4nnc(C5CC5)n4n3)CC2)c1` the inhibition was -16% (inactive).
In the case of `COc1ccc(OC)c(C(=O)Nc2nnc(Cc3ccc(Cl)s3)o2)c1`, the inhibition is reported as -12% (inactive).
For `Cc1ccc2nc3sc(Nc4ccc(C)c(Cl)c4)nn3c(=O)c2c1`, the inhibition was -4% (inactive).
For `COc1cc(NC(=O)CSc2nccn3nc(-c4ccc(Cl)cc4)cc23)cc(OC)c1`, the inhibition was 3% (inactive).
In the case of `C=CCn1c(SCC(=O)N2CCOCC2)nc2scc(-c3ccccc3Cl)c2c1=O`, the inhibition is reported as -1% (inactive).
With `O=C(NCCCn1ccnc1)c1cc(-c2ccccc2)on1` the inhibition was 2.55% (inactive).
With `Cn1c(Nc2ccccc2)cc(=O)n(C)c1=O` the inhibition was 43.6% (active).
`O=C(CSc1ccc(-c2cccnc2)nn1)NCCc1ccccc1` was tested, and the inhibition was -2% (inactive).
`O=C1c2ccccc2C(=O)c2c1cccc2N1CCN(C/C=C/c2ccccc2)CC1` was tested, and the inhibition was 68.2% (active).
